ALOX12 inh – ALOX12 (human) lipoxygenase inhibition; purified 12hLO, xylenol orange hydroperoxide absorbance; AID 1671190; Potency, µM (highest dose often 108 µM), usual class: inhibitors; 1.1% of 580,000 active
Target sequence (P18054 whole entry, looked up): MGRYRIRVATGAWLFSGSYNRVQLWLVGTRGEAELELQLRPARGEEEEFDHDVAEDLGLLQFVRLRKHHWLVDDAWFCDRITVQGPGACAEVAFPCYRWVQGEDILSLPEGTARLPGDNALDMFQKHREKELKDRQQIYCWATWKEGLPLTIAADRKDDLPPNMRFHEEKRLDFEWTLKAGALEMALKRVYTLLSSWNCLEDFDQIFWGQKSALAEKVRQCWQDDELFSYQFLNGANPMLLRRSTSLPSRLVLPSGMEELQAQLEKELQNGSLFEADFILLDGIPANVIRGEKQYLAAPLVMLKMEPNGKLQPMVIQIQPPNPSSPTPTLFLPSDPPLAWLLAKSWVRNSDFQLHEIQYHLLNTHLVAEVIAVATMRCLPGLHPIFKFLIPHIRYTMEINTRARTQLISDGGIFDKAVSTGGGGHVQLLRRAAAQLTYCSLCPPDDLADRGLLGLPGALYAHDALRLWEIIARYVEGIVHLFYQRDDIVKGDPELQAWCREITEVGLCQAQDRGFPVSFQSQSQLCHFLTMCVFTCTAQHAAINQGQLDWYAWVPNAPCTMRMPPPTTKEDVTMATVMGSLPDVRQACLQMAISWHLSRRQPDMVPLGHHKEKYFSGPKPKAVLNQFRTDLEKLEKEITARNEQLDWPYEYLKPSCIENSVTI
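Purified human 12hLO (150 nM final) in 25 mM Hepes, 0.01% Triton X-100, pH 7.0 was preincubated 15 min at room temperature with compound. Then 40 uM arachidonic acid was added, 30 min. Hydroperoxide was read by Fe-XO absorbance ratio 573/405 nm.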
FUS yeast rescue – suppressors of FUS proteinopathy in yeast; 0.24% of 390,000 active; AID 1347120; Potency, µM (series often up to 76.6 µM), usual class: activators; S. cerevisiae FUS-expressing, growth rescue, OD600, 24 h; further: nearly all actives have a fitted effect of over 55% in size
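Quantitative HTS measuring growth restoration of FUS-toxic yeast. Galactose-induced cells (OD 0.005) were exposed 24hr at 30C to compounds at several concentrations, then absorbance at 600 nm was recorded.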
gsp ag – gsp mutant agonism; Potency, µM (titrated, usually from 76.9 µM), hits mostly activators; gsp mutant cells, cAMP HTRF, 30 min; AID 624287; 0.13% of 340,000 active; active means well fitted activation curve with a large enough effect; inconclusive means small, poorly fitted or top-dose-only effect, or another doubt; inactive means no such curve, though single readings can be large or run the other way; cell line not stated here;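 further: phosphodiesterase inhibitor Ro 20-1724 added with compounds to block cAMP breakdown; nearly all actives have a fitted effect of over 60% in size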
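Cells in DMEM/10% FBS with G418 were pretreated with compounds in DMSO plus […] (300 uM stock) for 30 min at 37C. cAMP was measured by HTRF (cAMP-d2 plus anti-cAMP antibody-K) after 30 min at room temperature.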
gsp antagonist – antagonists of gsp mutant (McCune-Albright syndrome); gsp-mutant cells, cAMP HTRF, 30 min; Potency, µM (highest dose often 76.9 µM), most hits filed as inhibitors; 0.4% of 340,000 active; AID 624288; calls by dose curve; cell line not stated here;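 further: intracellular cAMP measured with PDE inhibitor Ro 20-1724 present during compound exposure; nearly all actives have a fitted effect of over 65% in size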
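Cells in G418 medium, seeded 16-24 h, 37C; buffer exchange to DPBS + 1 mM CaCl2, 0.5 mM MgCl2, 0.05% BSA; cpds in DMSO + […] (300 uM stock), 30 min 37C; HTRF cAMP detection.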
Mito fusion yeast – blocks mitochondrial division or promotes mitochondrial fusion | S. cerevisiae fusion-defective mutant growth rescue, CellTiterGlo 48 h | Potency, µM (series often up to 46.1 µM), hits mostly activators | 0.23% of 320,000 active; further: nearly all actives have a fitted effect of over 45% in size
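Luminescent cell viability in 1536-well qHTS format served as the measure of rescued growth in ts fusion-mutant S. cerevisiae cultured on non-fermentable YPEG for 48 hours at 37C.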
Hits are given with their value; - = inactive; ? = inconclusive; . = no result shown; + = active, no number; ! = not confirmed by another sample; [ ] = another dose, or the depositor's remark. Compounds with a hit are over-represented: about 1.6% of the library has one in this group of screens. Unless noted, the call rests on the fitted dose curve; in most records, active means well fitted curve in the direction sought with a large enough effect; inconclusive means small, poorly fitted or top-dose-only effect, or another doubt; inactive means no such curve, though single readings can be large; an effect the other way counts as inactive or inconclusive.

SMILES	ALOX12 inh	FUS yeast rescue	gsp ag	gsp antagonist	Mito fusion yeast
C/C(=N\NC(=O)c1cc2c(s1)CCC(C)C2)c1ccncc1 (stereo not given)	1.78µM	-	-[15.4 µM]	-	-
C=C(C)CSC1=C(C#N)C(c2ccccc2Cl)CC(=O)N1 (stereo not given)	22.4µM	.	-	-	-
Cc1ccccc1Nc1nc(-c2sc(NC(=O)c3ccco3)nc2C)cs1	7.9µM	-	.	-	-
CC(=O)c1ccc(CC(=O)O)s1	-	.	.	.	.
COc1cccc(-n2c(C)c(C)c3c2ncn2nc(-c4cccs4)nc32)c1	-	.	.	.	.
COCC(=O)NC[C@H]1CCN(Cc2ccc(C#N)cc2)C[C@H]1N(C)C	-	.	.	.	.
O=C(O)c1cc([N+](=O)[O-])ccc1NCCCc1ccccc1	-	-	.	?	8.2µM
COc1ccc(C(CCNCc2ccc(N(C)C)cc2)c2ccccc2)cc1 (stereo not given)	?	-	-	-	-
CCOC(=O)c1ccc(N2C(=O)c3n[nH]c(-c4ccco4)c3C2c2cccc([N+](=O)[O-])c2)cc1 (stereo not given)	32µM	.	?	-	?
O=C(c1ccc(COc2ccccc2Cl)o1)N1CCN(Cc2ccc3c(c2)OCO3)CC1	45µM!	-	-	-	-
CCCc1noc(-c2ccn3c(CNC(=O)c4cccc(Cl)c4)nnc3c2)n1	-	.	.	.	.
CCOc1cc(/C=C2\C(=O)ON=C2c2ccccc2)cc(Br)c1O	22µM	?	-[15.4 µM]	-	-
COc1ccccc1NS(=O)(=O)c1cc(NC(=O)c2ccc(Cl)nc2)ccc1Cl	-	-	-[15.4 µM]	32µM	-
N#CCSc1nc2c(cc1C#N)CCCC2	-	.	-	-	-
CC(C)Nc1nc(NC(N)=S)nc(NC(C)(C)C)n1	45µM	-	-[15.4 µM]	-	-
N#Cc1ccc(-c2ccco2)nc1SCc1ccccc1	-	-	-	?	-
N#C/C(=C\c1ccc(OC(F)F)cc1)C(=O)N1CCCCC1	-	-	-	-	-
O=C(/C=C/c1ccc(-c2ccc(Cl)cc2Cl)o1)c1ccccc1	1.6µM	.	.	.	.
CCOC(=O)c1ccc(NC(=O)c2c(NCc3cccc(OC)c3OC)sc3c2CCC3)cc1	-	-	.	.	.
COCC(=O)O[C@]1(CCN(C)CCCc2nc3ccccc3[nH]2)CCc2cc(F)ccc2[C@@H]1C(C)C	11µM!	-	.	-	-
COC(=O)[C@@H]1Cc2ncn(Cc3ccc(OC)cc3)c2CN1C(=O)CC(C)(C)C	-	.	.	.	.
COc1cc(Cl)c(C)cc1NC(=O)CSc1nnc(-c2ccccc2)n1C	-	.	.	.	.
Cc1ccc(NC(=S)NNc2ncc(C(F)(F)F)cc2Cl)cc1	-	-	-[15.4 µM]	-	-
Cc1cc(F)ccc1S(=O)(=O)Nc1nc2ccccc2nc1Cl	?	-	22µM	-	-
COc1ccc(CNC(=O)C2CCCN(S(=O)(=O)N3CC(C)CC(C)C3)C2)c(OC)c1 (stereo not given)	-	-	-	-	11µM
SMILES	ALOX12 inh	FUS yeast rescue	gsp ag	gsp antagonist	Mito fusion yeast
CN(Cc1ccccc1)C(=O)C[C@@H]1O[C@H](CNC(=O)c2ccno2)[C@@H](O)[C@H]1O	28.2µM	.	.	.	.
Cc1ccc(CN(Cc2cccn2-c2nnc(N3CCCC3=O)s2)C(=O)Nc2ccccc2Cl)cc1	-	35.5µM	.	.	.
COc1ccc(CN2CCC(O)(c3csc(CN4CCc5ccccc5C4)n3)CC2)cc1	-	.	.	.	.
CCN(CC1CCOC1)C(=O)Cn1nc(C)c2ccccc2c1=O (stereo not given)	-	.	.	.	.
CCCC[n+]1c2ccccc2cc2ccccc21	8.9µM	-	-	-	-
CC(C)(C)c1ccc(C(=O)N/N=C/c2ccc3ccccc3c2)cc1	-	.	.	.	.
CCOC(=O)N1CCN(Cc2nc3cc(NC(=O)c4ccc(C)cc4)ccc3n2C)CC1	-	.	.	.	.
CCC(C)NC(=O)CSc1nc(-c2cccs2)nc2ccccc12 (stereo not given)	-	.	.	.	.
Cc1cccc(N2CCN(c3ccc4cc(S(=O)(=O)N5CCC(C)CC5)ccc4n3)CC2)c1C	50µM	-	.	.	.
COc1ccccc1NC(=O)CSc1nc2n[nH]c(C)c2c(=N)n1-c1ccccc1Cl	-	?	-	-	22µM
O=C(O)c1cc2ccc(Br)cc2[nH]1	18µM	.	.	.	.
O=C(Nc1ccc2c(N3CCOCC3)ncnc2c1)c1ccc(F)c(Cl)c1	-	.	.	.	.
O=C(c1cc(COc2cccc3cnccc23)on1)N1CCC(c2ccccc2Cl)C1 (stereo not given)	-	?	-	28.2µM	?
O=C(NC1CC1)C1CCN(Cc2nnc(-c3ccccc3)o2)CC1	-	.	.	.	.
CC(=O)C1=CCC(c2ccc(C)o2)N(S(=O)(=O)c2ccc(C)cc2)C1 (stereo not given)	10µM	-	.	.	.
CC(=O)Nc1cc(-c2ccc(F)cc2)cn2c(-c3ccc(F)cc3)cnc12	?	-	.	.	.
Cc1ccc(/C(O)=C2\C(=O)C(=O)N(c3nc4ccccc4s3)C2c2ccc(O)cc2)cc1 (stereo not given)	18µM	.	.	.	.
CCN(CC)S(=O)(=O)c1ccc(-c2nc(C#N)c(NCCN3CCOCC3)o2)cc1	-	.	.	.	.
COc1ccc(-c2sc3ccc(N4CCOCC4)cc3c2C#CCO)cc1	20µM	-	-	?	.
O=C(Nc1cc(Sc2ccccn2)cc([N+](=O)[O-])c1)c1cccc(Cl)c1	-	-	-	-	15.8µM
COc1ccc(C(=O)/C=C/c2cc(OC)c(O)c(OC)c2)c(F)c1	45µM	-	?	-	-
Cc1ccc(CNC(=O)c2sc3nc(-c4ccc(F)cc4)ccc3c2N)cc1	-	25µM	.	.	.
Cc1ccc(S(=O)(=O)NN(Cc2ccccc2)Cc2ccccc2)cc1	16µM	-	-	.	.
Cc1cc(C)c(O)c(-c2cc(C(=O)Nc3ccc(S(=O)(=O)N4CCOCC4)cc3)[nH]n2)c1	-	?	-	28.2µM	-
O=c1[nH]nc(SCc2nc(-c3ccc(Cl)cc3)no2)n2nc(-c3ccco3)cc12	-	.	.	.	.
SMILES	ALOX12 inh	FUS yeast rescue	gsp ag	gsp antagonist	Mito fusion yeast
CCOC(=O)c1cc2c(C)n(-c3ccc(C)cc3)c(C)c2ccc1=O	?	-	-	?	-
CSc1ccccc1C(=O)Nc1ccc2c(c1)OCCCO2	-	.	.	.	.
CC(=O)Nc1ccc(S(=O)(=O)Nc2nc3ccccc3nc2Nc2cccc(Cl)c2)cc1	16µM	.	.	.	.
CC(C)n1nc(C(=O)OCC(=O)Nc2ccccc2Cl)c2ccccc2c1=O	-	.	.	.	.
CC(=O)OCCN1c2ccccc2Sc2cnccc21	-	-	-	.	.
CCCCOc1ccc2c(=O)c(-c3ccc4c(c3)OCCCO4)c(C)oc2c1	-	.	.	.	.
O=C(NCc1ccccc1)C1CCCN(C2CCN(C(=O)C3CCC3)CC2)C1 (stereo not given)	-	.	.	.	.
COCCSc1ccccc1C(=O)Nc1nnc(C)s1	11.2µM	-	-	-	-

Assay outcomes as filed in PubChem.
